In the supplement of paper PMC13380429:

Tested on: Vero E6 infected with SARS-CoV-2
Experiment: inhibition of SARS-CoV-2 cytopathic effect; higher = more antiviral protection, active = above 15
Details: 48 h

Measured: inhibition of SARS-CoV-2 cytopathic effect

N[C@H]1C[C@@H]1c1ccc(-c2cccc(O)c2)cc1
inactive: 1 nM 1.62% | 8.33 nM -1.45% | 100 nM -0.41% | 833.33 nM -1.63% | 10000 nM -0.24%

NC(=O)NCCC[C@H](N)C(=O)O [L-citrulline]
inactive: 1 nM 0.06% | 8.33 nM -1.99% | 100 nM 1.8% | 833.33 nM 2.58% | 10000 nM 1.61%

COc1ccc(CN(C(=O)[C@@H](N)Cc2c(C)cc(C(N)=O)cc2C)[C@@H](C)c2ncc(-c3ccccc3)[nH]2)cc1C(=O)O [eluxadoline]
inactive: 1 nM 2.78% | 8.33 nM 1.84% | 100 nM 0.96% | 833.33 nM 1.03% | 10000 nM 1.03%

CCC(O)(CC(N)=O)c1ccccc1 (stereo not given) [3-hydroxy-3-phenylpentanamide]
inactive: 1 nM 1.46% | 8.33 nM 0.49% | 100 nM -0.1% | 833.33 nM -10.4% | 10000 nM 0.22%

CC1=CC(=O)c2ccccc2C1=O [menadione]
inactive: 1 nM 1% | 8.33 nM 1.27% | 100 nM -0.28% | 833.33 nM -0.16% | 10000 nM -2.15%

CCCCOc1cc(CC2CNC(=O)N2)ccc1OC (stereo not given)
inactive: 1 nM -0.73% | 8.33 nM 1.6% | 100 nM -3.01% | 833.33 nM -0.63% | 10000 nM -1.88%

COc1cc2ncc(-c3ccccc3)nc2cc1OC [tyrphostin-AG-1296]
inactive: 1 nM 1.41% | 8.33 nM 0.53% | 100 nM 0.84% | 833.33 nM -1.04% | 10000 nM -1.96%
